Source: PubChem BioAssay (National Center for Advancing Translational Sciences (NCATS))
Shown are actives, neighbours in structure and some others; about 7.2% of the full set was active somewhere.
LASV entry inh: Lassa virus entry inhibition; Lassa virus pseudotype entry inhibition, cell reporter; Potency, µM (doses to about 37.9 µM), hits mostly inhibitors; 300,000 compounds, 1.2% hits; AID 540256; calls by dose curve; tested in HEK293 cells; note: nearly all actives have a fitted effect of over 50% in size
Marburg entry inh: Marburg virus entry inhibition. Marburg virus pseudotyped entry inhibition, cell reporter. Potency, µM (titrated, usually from 37.8 µM), usual class: inhibitors. 300,000 compounds, 1.8% hits. AID 540276; calls by dose curve; tested in HEK293 cells
RE007 growth inh: less growth of the S. pombe RE007 Vpr strain | S. pombe RE007 Vpr strain, BacTiter-Glo ATP luminescence, 24 h | Potency, µM (doses to about 92.2 µM), actives largely listed as inhibitors | 360,000 compounds, 0.21% hits; active = well fitted falling curve with a large enough effect; inconclusive = small, poorly fitted or top-dose-only effect; inactive = no such curve, though single readings can be large or run the other way; note: nearly all actives have a fitted effect of over 50% in size
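Fission yeast RE007 carrying one integrated HIV-1 vpr copy, seeded at OD 0.01 in PMG+AL medium with 23 nL pinned compound. Grown 24 h at 30 degrees; viability read by BacTiter-Glo luminescence after 5 min.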
FMDV inh: blocks foot and mouth disease virus | FMDV antiviral cell-based qHTS | Potency, µM (titrated, usually from 57.9 µM), actives largely listed as inhibitors | 410,000 compounds, 1.2% hits; calls by dose curve; tested in HEK293T cells; note: read-out not given here; nearly all actives have a fitted effect of over 45% in size
HCV inh: blocks hepatitis C virus. Huh7.5.1 HCVcc-Cre infection, luciferase reporter, 44 h. Potency, µM (top dose mostly 41.8 µM), usual class: inhibitors. 340,000 compounds, 3.4% hits. AID 651820
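A cell-based infection assay in which seeded cells (1,000 per well) receive test compound after 4 h, are inoculated with HCVcc-Cre at approximately 0.5 moi, and are incubated 44 h before luminescence detection.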
Sm TGR block: inhibitors of Schistosoma mansoni thioredoxin glutathione reductase | Q962Y6 | purified TGR, DTNB reduction, TNB absorbance 405 nm | Potency, µM (titrated, usually from 114 µM), most hits filed as inhibitors | 360,000 compounds, 3% hits; note: nearly all actives have a fitted effect of over 60% in size
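Kinetic colorimetric format: TGR-catalysed, NADPH-driven DTNB reduction monitored via TNB absorbance. Enzyme dispensed at 20 nM; compound exposure 15 min at room temperature before reaction start.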
Each line names hits and unclear results; the compound was inactive in the other large screens. Unless noted, calls come from the whole dose curve; as a rule, active = well fitted curve in the direction sought with a large enough effect; inconclusive = small, poorly fitted or top-dose-only effect, or another doubt; inactive = no such curve, though single readings can be large; an effect the other way counts as inactive or inconclusive.

OC(CCN1CCCCC1)(c1ccccc1)c1ccccc1	Marburg entry inh inconclusive
COc1ccc(CCNc2ncnc3c2cnn3-c2cc(Cl)ccc2C)cc1	LASV entry inh inconclusive, FMDV inh 18µM (no result: Marburg entry inh, RE007 growth inh, HCV inh)
Cc1ccc(C(=O)Nc2ccc(S(=O)(=O)N3CCCC3)cc2)o1	none
O=C(COc1ccc(F)cc1)Nc1ccc2nc(SCc3ccccc3)sc2c1	Marburg entry inh inconclusive (no result: RE007 growth inh, HCV inh)
COc1ccc(N2CCN(C(=O)c3[nH]c4ccc(OC)cc4c3C)CC2)cc1	Marburg entry inh inconclusive
CCOc1ccc(NC(=O)c2nn(C)c(C(=O)Nc3ccc(OCC)cc3)c2[N+](=O)[O-])cc1	HCV inh inconclusive
CCCOc1ccc(C(O)(CCN2CCCCC2)c2ccccc2OC)cc1 (configuration not stated)	FMDV inh inconclusive, HCV inh inconclusive, Sm TGR block inconclusive (no result: LASV entry inh, Marburg entry inh)
CC1CCCCN1CCCNC(=O)c1cc(Sc2cccc(Cl)c2)nc2ccccc12 (configuration not stated)	none (no result: Marburg entry inh, RE007 growth inh, HCV inh)
O=C(O)CCN1CC2([N+](=O)[O-])C=CC(=O)C([N+](=O)[O-])(C1)C2CC(=O)c1ccccc1 (configuration not stated)	Sm TGR block 18µM
Cc1cc2c3c([nH]c2cc1S(=O)(=O)N1CCC2(CC1)OCCO2)CCCC3=O	HCV inh 22µM (no result: LASV entry inh, Marburg entry inh)
CC1CCN(S(=O)(=O)c2cn(CC(=O)Nc3ccc(F)cc3)c(=O)c3ccccc23)CC1	LASV entry inh inconclusive, Marburg entry inh 5.6µM (no result: RE007 growth inh, HCV inh)
COc1ccc(-c2nc(CSCC(=O)N3CCN(c4cccc(C)c4)C(C)C3)c(C)o2)cc1OC (configuration not stated)	LASV entry inh inconclusive, Marburg entry inh inconclusive, FMDV inh inconclusive, HCV inh 10µM, Sm TGR block 45µM
Cc1ccc(Cl)cc1N1CCN(C(=O)c2noc(C)c2[N+](=O)[O-])CC1	HCV inh 10µM (no result: LASV entry inh, Marburg entry inh)
CCOc1cc(/C=C\c2[nH]c(=O)[nH]c(=O)c2[N+](=O)[O-])ccc1OC(C)CC (configuration not stated)	FMDV inh 8.91µM
CCn1c(N)nc2c1c(=O)n(C)c(=O)n2C	none (no result: LASV entry inh)
CC(Nc1ccc(N2CCOCC2)cc1)C(=O)N1c2ccccc2CC1C (configuration not stated)	Sm TGR block 79µM (no result: LASV entry inh, Marburg entry inh)
CCn1c(=O)c(C(=O)Nc2ncccc2O)c(O)c2ccccc21	Marburg entry inh inconclusive
CCOC(=O)c1c(C)[nH]c(C(=O)N/N=C/c2cccc(OC)c2)c1C	LASV entry inh inconclusive, Marburg entry inh inconclusive, HCV inh 22µM
O=C(Nc1ccc(S(=O)(=O)N2CCCCCC2)cc1)c1ccc(Br)o1	LASV entry inh 9.2µM, Marburg entry inh inconclusive, HCV inh inconclusive
CCc1ccccc1NC(=O)[C@H](Cc1ccccc1)N1Cc2ccccc2C1=O	none (no result: RE007 growth inh, HCV inh)
Nc1cc(-c2ccco2)no1	Sm TGR block 28µM
CCOC(=O)c1c2c(n(-c3ccc(OC)cc3)c1C)C(=O)C(=O)c1ccccc1-2	LASV entry inh 2.2µM, Marburg entry inh inconclusive, FMDV inh 13µM, HCV inh 7.9µM (no result: Sm TGR block)
O=C(OCc1cccc(C(F)(F)F)c1)c1cc(S(=O)(=O)N2CCOCC2)ccc1F	LASV entry inh inconclusive, Marburg entry inh inconclusive, FMDV inh inconclusive, HCV inh 10µM
CC(=O)Nc1c(C)nn(-c2ccccc2)c1N1CCC(C(=O)Nc2ccc(F)cc2Cl)CC1	none (no result: Marburg entry inh, RE007 growth inh, HCV inh)
C1CCC2(CC1)C1=C(CCCC1)Nc1nnnn12	Sm TGR block 45µM
CC(=O)OCC1=C(C(=O)O)N2C(=O)C(NC(=O)c3ccc(COc4ccc(Cl)cc4)o3)C2SC1 (configuration not stated)	Marburg entry inh inconclusive, Sm TGR block 22µM
CN(CCC#N)C(=O)CSc1ncnc2sc(-c3ccccc3)cc12	HCV inh inconclusive
